# Test results published in PubChem BioAssay AID620 (Sanford-Burnham Center for Chemical Genomics, 2007).
# Screen size: about 87,000 compounds; about 360 (0.41%) were called active. This excerpt belongs to a sample that is enriched for actives. Values without a mark were called inactive. Rule as the data show it: active = cytotoxicity above about 50%; inactive = the rest.
# Experiment: cytotoxicity in HT1080 fibrosarcoma cells, cell-based, fluorescence readout (AID 620);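 also: cells exposed to compound overnight then 4 h with Alamar Blue; 0% = vehicle DMSO and 100% = killing control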
# Conditions: HT1080 viability, at 10 µM, hits give high values
row,SMILES,cytotoxicity
1,Cc1cc(C)c2c(N)c(C(=O)NCc3ccco3)sc2n1,10.7%
2,COC(=O)Nc1cc(C)nc2ccccc12,-9.1%
3,O=C(COc1ccccc1)NCC(c1cccs1)N1CCOCC1 (stereo not drawn),-8.1%
4,c1ccc(-c2cc(-c3nc(-c4ccccn4)no3)c3ccccc3n2)cc1,-10.1%
5,O=C(NCc1ccco1)C(C(=O)c1ccc(F)cc1)n1ccccc1=O (stereo not drawn),-0.6%
6,C=C(C)COc1ccc(-c2n[nH]c(C)c2-c2ccc(Br)cc2)c(O)c1,50.7% (active)
7,O=C(NCC(c1cccs1)N1CCOCC1)c1ccc(Br)o1 (stereo not drawn),56.3% (active)
8,CCCC1=Nc2cc(C(=O)NCCCOCC)ccc2Sc2ccccc21,63.8% (active)
9,O=C(Nc1cccc(-c2cc3ccccc3oc2=O)c1)c1ccc(Br)o1,-1.6%
10,COc1ccccc1CNC(=O)C(=O)NCC1CCCO1 (stereo not drawn),0.9%
11,COc1ccc(OCCCC(=O)Nc2nncs2)cc1,8.3%
12,O=C(CNC(=O)c1ccc(Br)o1)Nc1cccc(-c2cnc3ccccc3n2)c1,-7.7%
13,Cc1nc2c(cnn2-c2ccccc2Cl)c(=O)n1-c1ccc(N2CCC(C)CC2)cc1,0.5%
14,CCOC(=O)C1=C(N)n2c(s/c(=C\c3cccs3)c2=O)=C(C(=O)OCC)C1c1cccs1 (stereo not drawn),56.3% (active)
15,Cc1c(C(=O)O)[nH]c2c1C(=O)CC(c1ccc(Cl)cc1)C2 (stereo not drawn),-4.3%
16,OC(c1cccnc1)c1cccs1 (stereo not drawn),-4.7%
17,CC1CCc2c(sc3ncnc(SCC(=O)c4ccccc4)c23)C1 (stereo not drawn),4.4%
18,Cc1ccc(Cc2c(C)nc3nc(SCC(=O)NCc4ccco4)nn3c2C)cc1,69.7% (active)
19,CCN1CCN(c2ncc3c(n2)CC(c2cc(OC)c(OC)c(OC)c2)CC3=O)CC1 (stereo not drawn),51.1% (active)
20,O=C(C(NS(=O)(=O)c1cccs1)c1ccccc1)N1CCN(c2ccccc2F)CC1 (stereo not drawn),1.9%
21,COc1cc(NC(=O)C2CCCO2)c(C(=O)O)cc1OC (stereo not drawn),6.7%
22,O=C1NC(c2ccccc2)C(C(=O)c2cccs2)=C1O (stereo not drawn),-9.1%
23,COc1ccccc1-c1nnc2n1N=C(c1ccc(O)c(O)c1)CS2,48%
24,CCc1ccc(C2=CC(c3cc(Br)ccc3F)n3ncnc3N2)cc1 (stereo not drawn),44.7%
25,Cc1ccc(NS(=O)(=O)c2ccccc2Cl)c2c1CC(C)(C)O2,62.3% (active)

row,SMILES,cytotoxicity
1,O=C(c1ccc2c3c(cccc13)CC2)N1CCOCC1,-18.7%
2,CCOC(=O)c1[nH]c(C)c(C(=O)Nc2ccc(F)cc2)c1C,-9.3%
3,COc1ccc(CCn2nnnc2C(C(C)C)N2CCC(C(N)=O)CC2)cc1OC (stereo not drawn),6%
4,CC(=O)N1C(=O)C2(C(C#N)=C(N)Oc3n[nH]c(-c4ccccn4)c32)c2ccccc21 (stereo not drawn),6.9%
5,COC(=O)C(C(C)=O)C1=C/C(=N\S(=O)(=O)c2ccc(C)cc2)c2ccccc2C1=O (stereo not drawn),-13%
6,Cc1cc(NC(=O)CSc2nnc3c(C)cc4cc(C)c(C)cc4n23)no1,11.9%
7,CSc1nc2ccccc2n1C(=O)Oc1ccccc1,13.7%
8,COc1cc(NC(=O)COc2ccc(F)cc2)nc(OC)n1,5%
9,O=C(c1ccc(F)cc1)C(CN1CCOCC1)c1ccccc1 (stereo not drawn),61% (active)
10,CC(=C/c1ccccc1)/C=N/NC(=O)c1cnccn1,-7.1%
11,CCN(CC)S(=O)(=O)c1ccc(Br)c(OC)c1,-1.2%
12,Cc1ccc2nc(NCc3ccccc3)[nH]c2c1,63.1% (active)
13,Cn1c(Cn2nnc3ccccc32)nnc1SCC(=O)NCc1ccc2c(c1)OCO2,-4.4%
14,CCn1cnc2cc(NS(=O)(=O)c3ccc(C)cc3)ccc21,11.7%
15,CCOC(=O)N1CCN(C(=O)c2ccccc2Oc2ccccc2)CC1,3.5%
16,CC1=CC(C)(C)N(C(=O)C(C)N2C(=O)c3ccccc3C2=O)c2ccc(C)cc21 (stereo not drawn),5.3%
17,Cc1ccc(-n2c(SCC(=O)OC(C)C)nnc2-c2cnccn2)cc1,0.6%
18,C=CCOc1ccc2nc(NC(=O)OC)[nH]c2c1,62.3% (active)
19,COc1ccc(CC(=O)NCc2nnc(SCC(=O)N3CCN(c4ccccc4)CC3)n2C)cc1,-7%
20,O=C(c1ccco1)N1CCCC(c2nc(-c3ccc(S(=O)(=O)NCc4ccccc4)cc3)no2)C1 (stereo not drawn),-1.4%
21,COc1ccc(O)c(C(=O)c2cc(C#N)c(=O)n(CCN3CCOCC3)c2)c1,7%
22,Cc1ccccc1NC(=O)c1cccc2nccnc12,-4.6%
23,Cc1cccc(N2CCN(C(=O)c3ccc(Cl)c(S(=O)(=O)NCc4ccco4)c3)CC2)c1C,26.2%
24,N#CCCCSc1nnc(-c2ccccn2)o1,0.3%
25,CCOC(=O)c1[nH]c(C)c(C(=O)c2cc(F)ccc2F)c1C,57.2% (active)

row,SMILES,cytotoxicity
1,Cc1ccc(-n2c(C)nc3c(cnn3-c3ccc(F)cc3)c2=O)cc1,-1.6%
2,O=C(C1c2ccccc2Oc2ccccc21)N1CCN(c2ccc(Cl)cc2)CC1,-1.1%
3,CNc1nc(-c2ccccn2)nnc1-c1ccccc1,10.4%
4,O=C(Cn1c(CC(=O)N2CCCC2)nc2ccccc21)NCc1ccccc1,3%
5,CCN1C(=C2C(=O)c3ccccc3C2=O)C=Cc2ccccc21,12.1%
6,COCCNC(=O)C1(C)C=CCN1C(C)=O (stereo not drawn),-17.3%
7,CCCc1nc2oc3cc(OC)ccc3c(=O)c2c(=O)n1Cc1ccco1,-4.1%
8,CCCCS(=O)(=O)/C=C/[C@H]1[C@H](S(=O)(=O)CCCC)[C@H]2C=C[C@@H]1C2,0.3%
9,O=C(c1ccccc1F)N1CCN(c2cccc(C(F)(F)F)c2)CC1,-6.8%
10,O=S(=O)(c1ccccc1)N1CCN(S(=O)(=O)c2ccccc2)C1,-4.1%
11,Cc1nn2c(-c3ccc(Cl)cc3Cl)nnc2s1,7.1%
12,COC(=O)C1=C(C)N(CCc2ccccc2)C(=O)C1(NS(=O)(=O)c1ccc(NC(C)=O)cc1)C(F)(F)F (stereo not drawn),-19.4%
13,Nc1ccc(-c2nc3ccccc3[nH]2)cc1,-3.5%
14,Cn1c(N)c(C(=O)COC(=O)c2ccco2)c(=O)n(C)c1=O,-0.9%
15,CC(C)CNS(=O)(=O)c1ccc(CCC(=O)N2CCOCC2)cc1,2.1%
16,O=C(CSc1nnc(COc2ccc(F)cc2)o1)N1c2ccccc2CCc2ccccc21,-8%
17,Cc1onc(-c2ccccc2)c1C(=O)Nc1cc(C(F)(F)F)ccc1N1CCOCC1,59.2% (active)
18,Clc1ccc2c(c1)C1=C(C(c3ccncc3)O2)C(c2ccc(Br)cc2)n2ncnc2N1 (stereo not drawn),50.7% (active)
19,C=CCNC(=O)C12CC3(C)CC(C)(CC(C)(C3)C1)C2,-24.6%
20,CCn1c(CC(=O)Nc2ccccc2)nnc1SCC(=O)Nc1ccccc1C(=O)OC,0.7%
21,CNC(=O)CSc1nnc(-c2ccco2)n1-c1ccccc1OC,25.4%
22,Cc1cccc(N(C(=O)Nc2ccccc2)C2=NCC(C)S2)c1 (stereo not drawn),-2.6%
23,COc1ccc(-c2cc(-c3cccs3)c(C#N)c(SCC(=O)NCc3ccco3)n2)cc1,55.1% (active)
24,O=C(COc1ccccc1)N1CCN(S(=O)(=O)c2ccc(Cl)cc2)CC1,17.2%
25,Cn1c(=O)c2c(nc(SCCN3CCOCC3)n2Cc2ccc(Cl)cc2)n(C)c1=O,-7%

row,SMILES,cytotoxicity
1,COc1ccc(S(=O)(=O)Cc2ccc(C(=O)NCc3ccc(F)cc3)o2)cc1,-10.5%
2,Cc1nnc(NC(=O)CSc2nccn2-c2cccc(C)c2C)s1,54.7% (active)
3,CCC(=O)Nc1nonc1-c1nc2ccccc2n1Cc1ccc(Cl)c(Cl)c1,-2.7%
4,Cc1c(NC(=O)c2ccc(=O)oc2)c(=O)n(-c2ccccc2)n1C,32.6%
5,CCN(CC)c1ccc(C(=S)N2CCN(c3ccccc3)CC2)cc1,-2.9%
6,Cc1nnc(SCC(=O)Nc2cc(C(F)(F)F)ccc2N2CCOCC2)o1,7%
7,c1ccc2c(c1)c1c3n2CCNC3CCC1 (stereo not drawn),-2.4%
8,COc1ccc(Nc2cc(C)nc(-n3nc(C)cc3C)n2)cc1,65.9% (active)
9,CCCCCCN(C(=O)CCCCCN1C(=O)NC(c2ccc([N+](=O)[O-])cc2)C(C(=O)OCc2ccccc2)=C1C)C(C(=O)NCCCC)c1ccc(OCC(=O)OC)c(C(=O)OC)c1 (stereo not drawn),-7.3%
10,N#CC1=C(N)Oc2cc(O)ccc2C1c1ccccc1 (stereo not drawn),-0.8%
11,CCOC(=O)c1[nH]c2c(c1C)C(=O)CC(c1ccc(F)cc1)C2 (stereo not drawn),70.2% (active)
12,CCOc1ccc(S(=O)(=O)N2c3ccccc3CC2C)cc1 (stereo not drawn),74.1% (active)
13,CC(C)Oc1ccccc1C1CC(=O)Nc2cc3c(cc21)OCCO3 (stereo not drawn),70.5% (active)
14,CCOC(=O)C1CCN(C(=O)CCCN2C(=O)c3ccccc3C2=O)CC1,5%
15,COc1ccc(N2CCN(Cc3nc4c(c(=O)n(C)c(=O)n4C)n3CCc3ccccc3)CC2)cc1,0.1%
16,CC(=O)Cc1nsc(NC(=O)C2Cc3ccccc3C(=O)O2)n1 (stereo not drawn),-9.2%
17,CCOc1ccccc1C1CC(=O)NC2=C1C(=O)CCC2 (stereo not drawn),11.2%
18,Cc1occc1C(=O)Nc1ccc2c(c1)CCC2,12.8%
19,COc1ccc(NS(=O)(=O)c2cc(C)ccc2C)cc1,2.8%
20,Cc1c(C(=O)N2CCOCC2)[nH]c2c1C(=O)CC(c1ccccc1Cl)C2 (stereo not drawn),34.2%
21,COc1cc(OC)cc(C(=O)Nc2nc3ccccc3[nH]2)c1,-1.1%
22,COc1ccc(NC(=O)Nc2ncccc2C)cc1,0.5%
23,CCOc1ccccc1NC(=O)C(CC(C)C)NC(=O)C1CCC(C)CC1 (stereo not drawn),4.7%
